Test results: PubChem BioAssay (NCI)
The panel holds about 79,000 compounds, 15% with a hit somewhere; the sample as a whole holds those more often. Calls of active or inactive are those of the source. Cut-off read from the data, not from the text of the source: active = growth inhibition above about 70%; inactive = the rest.

Assays:
[1] = NCI Yeast Anticancer Drug Screen. Data for the mec2-1 strain (AID 157); settings: S. cerevisiae mec2-1 strain, stronger effect = higher value
Outline: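 Growth inhibition is read against vehicle-treated controls after compound exposure of the mec2-1 yeast strain, which is defective in DNA damage repair or cell cycle control.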

[2] = NCI Yeast Anticancer Drug Screen. Data for the sgs1 mgt1 strain (AID 161);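 note: 0% = growth of cultures given vehicle only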; settings: S. cerevisiae sgs1 mgt1 strain, stronger effect = higher value
Outline: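 Yeast cells carrying a defined DNA-repair defect were exposed to test compounds. Growth inhibition was measured relative to vehicle-treated controls.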

[3] = NCI Yeast Anticancer Drug Screen. Data for the CLN2oe strain (AID 163);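 note: 0% = growth of vehicle-only control cultures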; settings: S. cerevisiae CLN2oe strain, stronger effect = higher value
Outline: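 Compound-treated yeast; growth vs vehicle ctrl = % inhibition. Genetically altered strain (cell-cycle control).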

[4] = NCI Yeast Anticancer Drug Screen. Data for the cln2 rad14 strain (AID 165);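 note: 0% = growth equal to vehicle treated cultures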; settings: S. cerevisiae cln2 rad14 strain, stronger effect = higher value
Outline: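 Growth inhibition, relative to vehicle-treated controls, is the read-out. The test organism is a yeast strain with defined genetic alterations, cln2 rad14.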

[5] = NCI Yeast Anticancer Drug Screen. Data for the bub3 strain (AID 167); settings: S. cerevisiae bub3 mutant strain, stronger effect = higher value
Outline: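 Mutant yeast screening strain plus compound; vehicle-treated cultures serve as the 0% inhibition reference.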

[6] = NCI Yeast Anticancer Drug Screen. Data for the wt2 strain (AID 169); settings: S. cerevisiae wt2 strain growth inhibition, stronger effect = higher value
Outline: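 Compound exposure of yeast; growth compared with vehicle controls; inhibition reported.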

[7] = NCI Yeast Anticancer Drug Screen. Data for the mlh1 strain (AID 171);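 note: 0% = growth of vehicle-treated control cultures of the same strain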; settings: S. cerevisiae mlh1 strain growth inhibition, stronger effect = higher value
Outline: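 Compounds are applied to a genetically altered yeast strain, and its growth is compared with that of vehicle-treated cultures to give percent inhibition.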

[8] = NCI Yeast Anticancer Drug Screen. Data for the sgs1 strain (AID 173);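 note: 0% = growth of vehicle-only control cultures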; settings: S. cerevisiae sgs1 mutant, stronger effect = higher value
Outline: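 Compounds applied to genetically altered yeast; growth compared with vehicle-treated cultures to give % inhibition.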

[9] = NCI Yeast Anticancer Drug Screen. Data for the mlh1 rad18 strain (AID 175); settings: S. cerevisiae mlh1 rad18 strain growth inhibition, stronger effect = higher value
Outline: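 Cells of a genetically altered yeast strain, deficient in DNA damage repair, were treated with compound. Their growth was then compared with that of vehicle-treated cultures to give inhibition.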

[10] = NCI Yeast Anticancer Drug Screen. Data for the rad18 strain (AID 177); settings: S. cerevisiae rad18 mutant growth inhibition, stronger effect = higher value
Outline: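 Compounds are applied to a repair-deficient yeast strain, and growth is compared with that of vehicle-treated cultures to give percent inhibition.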

[11] = NCI Yeast Anticancer Drug Screen. Data for the rad52 strain (AID 147);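 note: 0% = growth of vehicle-treated control cultures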; settings: S. cerevisiae rad52 mutant growth inhibition, stronger effect = higher value
Outline: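 DNA repair-defective yeast; compound exposure; growth scored against vehicle controls.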

[12] = NCI Yeast Anticancer Drug Screen. Data for the wt1 strain (AID 149);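 note: 0% = growth of vehicle-treated wt1 cultures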; settings: S. cerevisiae wt1 strain (SPY 50644) growth inhibition, stronger effect = higher value
Outline: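 Each compound is tested on wt1 yeast and the loss of growth versus vehicle gives the inhibition value.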

[13] = NCI Yeast Anticancer Drug Screen. Data for the rad50EPP+ strain (AID 151);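 note: 0% = growth of vehicle-treated control cultures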; settings: S. cerevisiae rad50 mutant strain, stronger effect = higher value
Outline: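 rad50EPP+ yeast treated with test compounds. Readout: growth vs vehicle control.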

[14] = NCI Yeast Anticancer Drug Screen. Data for the mgt1 strain (AID 153); settings: S. cerevisiae mgt1 mutant growth inhibition, stronger effect = higher value
Outline: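 Growth inhibition relative to vehicle controls was scored for the mgt1 yeast strain after compound exposure.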

[15] = NCI Yeast Anticancer Drug Screen. Data for the rad50 strain (AID 155);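 note: 0% = growth of vehicle-only cultures of the same strain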; settings: S. cerevisiae rad50 strain growth inhibition, stronger effect = higher value
Outline: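 Vehicle-treated cultures provide the reference for the growth inhibition reported for compound-exposed, repair-deficient yeast.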

[16] = at 5.0 µM (retest, dose inferred, filed as 0.5)
[17] = at 50.0 µM (retest, dose inferred, filed as 5.0)

Measured: growth inhibition

Cc1cccc(C)c1NC(=O)C(C#N)C1=C(Cl)C(=O)c2ccccc2C1=O (stereo unspecified)
active: [1]; [16] 99% | [1]; at 11.0 µM 98% | [1]; at 33.0 µM 98% | [1]; [17] 99% | [1]; at 50.0 µM 93.1% | [1]; at 100.0 µM 98% | [2]; [16] 99% | [2]; [17] 99% | [2]; at 50.0 µM 93.7% | [3]; at 11.0 µM 77% | [3]; at 33.0 µM 97% | [3]; at 100.0 µM 96% | [4]; [17] 98% | [4]; at 50.0 µM 92.8% | [5]; at 3.7 µM 70% | [5]; [16] 99% | [5]; at 11.0 µM 97% | [5]; at 33.0 µM 97% | [5]; [17] 98% | [5]; at 50.0 µM 92.2% | [5]; at 100.0 µM 95% | [6]; at 11.0 µM 98% | [6]; at 33.0 µM 98% | [6]; at 100.0 µM 98% | [7]; at 3.7 µM 78% | [7]; at 11.0 µM 98% | [7]; at 33.0 µM 98% | [7]; at 100.0 µM 98% | [8]; at 11.0 µM 97% | [8]; at 33.0 µM 98% | [8]; at 100.0 µM 97% | [9]; [16] 98% | [9]; [17] 98% | [9]; at 50.0 µM 91.7% | [10]; at 11.0 µM 92% | [10]; at 33.0 µM 97% | [10]; at 100.0 µM 96%
inactive: [3]; at 1.2 µM 3% | [3]; at 3.7 µM 16% | [4]; [16] 65% | [5]; at 1.2 µM 6% | [6]; at 1.2 µM -22% | [6]; at 3.7 µM 35% | [7]; at 1.2 µM -4% | [8]; at 1.2 µM 8% | [8]; at 3.7 µM 45% | [10]; at 1.2 µM -32% | [10]; at 3.7 µM -1%

COc1cc2c(cc1OC)[C@@H](Nc1ccc(C#N)cc1)C1COC(=O)[C@@H]1C2c1cc(OC)c(O)c(OC)c1 (stereo partly specified)
inactive: [11]; at 1.2 µM 14% | [11]; at 3.7 µM 52% | [12]; at 1.2 µM -34% | [12]; at 3.7 µM -33% | [12]; at 11.0 µM -9% | [12]; at 33.0 µM 6% | [13]; at 1.2 µM -15% | [13]; at 3.7 µM -11% | [13]; at 11.0 µM -1% | [13]; at 33.0 µM 6% | [13]; at 100.0 µM 20% | [14]; at 1.2 µM -17% | [14]; at 3.7 µM -19% | [14]; at 11.0 µM 12% | [14]; at 33.0 µM 20% | [15]; at 1.2 µM 24% | [1]; at 1.2 µM -22% | [1]; at 3.7 µM 5% | [1]; [16] 11% | [1]; at 11.0 µM 15% | [2]; [16] 17% | [3]; at 1.2 µM -5% | [3]; at 3.7 µM 19% | [3]; at 11.0 µM 11% | [3]; at 33.0 µM 38% | [4]; [16] 7% | [5]; at 1.2 µM -32% | [5]; at 3.7 µM -13% | [5]; [16] -54% | [5]; at 11.0 µM -22% | [5]; at 33.0 µM 15% | [6]; at 1.2 µM 6% | [6]; at 3.7 µM 17% | [6]; at 11.0 µM 46% | [7]; at 1.2 µM -3% | [7]; at 3.7 µM 9% | [7]; at 11.0 µM 16% | [7]; at 33.0 µM 33% | [8]; at 1.2 µM -20% | [8]; at 3.7 µM -14% | [8]; at 11.0 µM -2% | [8]; at 33.0 µM 39% | [9]; [16] 9% | [10]; at 1.2 µM -30% | [10]; at 3.7 µM -8% | [10]; at 11.0 µM -5% | [10]; at 33.0 µM 13%
active: [11]; at 11.0 µM 81% | [11]; at 33.0 µM 91% | [11]; at 100.0 µM 93% | [12]; at 100.0 µM 79% | [14]; at 100.0 µM 83% | [15]; at 3.7 µM 70% | [15]; [16] 88% | [15]; at 11.0 µM 90% | [15]; at 33.0 µM 93% | [15]; [17] 97% | [15]; at 50.0 µM 88% | [15]; at 100.0 µM 95% | [1]; at 33.0 µM 70% | [1]; [17] 98% | [1]; at 50.0 µM 91.5% | [1]; at 100.0 µM 91% | [2]; [17] 96% | [2]; at 50.0 µM 88% | [3]; at 100.0 µM 84% | [4]; [17] 91% | [4]; at 50.0 µM 82% | [5]; [17] 95% | [5]; at 50.0 µM 89.2% | [5]; at 100.0 µM 78% | [6]; at 33.0 µM 90% | [6]; at 100.0 µM 93% | [7]; at 100.0 µM 81% | [8]; at 100.0 µM 85% | [9]; [17] 94% | [9]; at 50.0 µM 86.7% | [10]; at 100.0 µM 84%
